From PubChem BioAssay (NCATS) come the findings set out here.

Each structure is given as a SMILES string. Records with an inconclusive call do not appear. Active and inactive are the calls of the source. Calls follow the shape of the dose curve; as a rule, active = well fitted inhibition curve with a large enough effect; inconclusive = small, poorly fitted or top-dose-only effect; inactive = no such curve, though single readings can be large or run the other way.
Potency is read from the fitted curve at half-maximal effect.

The experiment is described as follows: BET inhibitor-based combinations targeting novel dependencies in MECOM-rearranged (r) AML: SET-2 cell line (AID 2202231). Also: nearly all actives have a fitted effect of over 35% in size. As to conditions: SET-2 AML cells viability, CellTiter-Glo luminescence, 48 h; viability: hits give low values, series mostly up to about 46 µM. The source says:
Ecotropic viral insertion site 1 (EVI1) is located on chromosome 3q26.2 as part of the MECOM (MDS and EVI1 complex) locus. Under normal hematopoiesis, EVI1 is a regulator of hematopoietic stem cell maintenance and self-renewal and EVI1 levels decrease as the cells differentiate. In approximately 5-10% of de novo acute myeloid leukemia (AML) EVI1 is aberrantly expressed, including Chromosomal inv(3)(q21;q26.2) or t(3;3)(q21;q26.2) alterations (MECOM-r) that account for about 50% of AML with EVI1 overexpression 31. AMLs with high levels of EVI1 have a poor prognosis and an overall survival time averaging between 10-14 months. EVI1 overexpression confers resistance in leukemia cells, highlighting the need to develop new targeted therapies for EVI1 overexpressing AMLs.
Here, we performed an unbiased chemical drug screening by evaluating the single agent activity of a collection of 2,480 oncology-focused, approved and investigational drugs (NCATS Mechanism Interrogation Plates, MIPE v5.0) against a panel of seven AML cell lines. These included four MECOM-r cell-lines (AML-191, AML-194, UCSD-AML1 and HNT-34) and three non-MECOM-r AMLs (MV4-11, OCI-AML3 and SET-2). Exploiting the mechanistic redundancy built in the library, we identified target-level sensitivities in MECOM-r AML cells and relative activity as compared to other AML subtypes.
A collection of 2480 mechanistically annotated dugs (MIPE v5.0) was used to screen four 3q26.2 rearranged AML cell lines and three non-3q26.2 rearranged AML cell lines. This library purposely exploits redundancy by including multiple inhibitors of key onco-targets, while simultaneously encompassing mechanistic diversity, targeting more than 800 distinct mechanisms of action. Briefly, cells were seeded in 5 uL of growth media using a Multidrop Combi dispenser into 1536 well white polystyrene tissue culture treated plates (Corning) at a density of 500cells/well. For each cell-line, for each of the 2480 drugs in MIPE v5.0 library, an 11-point dose curve was generated via a 1536 pin-tool. Plates were incubated for 48 hr at standard incubator conditions, covered by a stainless steel gasketed lid to prevent evaporation. Cell viability was determined by luminescence based, Cell Titer Glo assay (Promega). In detail, 3 uL of Cell Titer Glo were added to each well and plates were incubated at room temperature for 15 min with a stainless-steel lid in place. Luminescence readings were taken using a Viewlux (PerkinElmer) with a 2 s exposure time per plate. Compound dose-response curves were normalized to DMSO and empty well controls on each plate. Quantitative drug activity data from dose-response curves was determined utilizing area Under the Curve (AUC) and Z-transformed AUC (Z-AUC, a mean-centering transformation applied to each individual cell-line screened).
Take `CCN1CCN(C(=O)N[C@@H](C(=O)N[C@@H]2C(=O)N3C(C(=O)O)=C(CSc4nnnn4C)CS[C@H]23)c2ccc(O)cc2)C(=O)C1=O`: the viability is 99.4% (inactive).
Still for that read-out and setting: next, `CN1CCC(=C2c3ccccc3CC(=O)c3sccc32)CC1`: 112% (inactive); `COC(=O)[C@@H]1[C@H]2C[C@H]3c4[nH]c5ccccc5c4CCN3C[C@@H]2CC[C@@H]1O`: 106% (inactive).
For the molecule `C=Cc1c(C)c2cc3nc(cc4[nH]c(cc5nc(cc1[nH]2)C(C)=C5CCC(=O)O)c(CCC(=O)OC)c4C)[C@@]1(C)C3=CC=C(C(=O)OC)[C@H]1C(=O)OC`, the viability is 97.6% (inactive).
For `Nc1nc(N)nc(-c2cc(Cl)ccc2Cl)n1`, the viability was 105% (inactive).
On to `Cc1coc2c1C(=O)C(=O)c1c-2ccc2c1CCCC2(C)C`, for which the viability was 97.6% (inactive).
Consider `Cc1cnc(C(=O)NCCc2ccc(S(=O)(=O)NC(=O)NC3CCCCC3)cc2)cn1`, for which the viability is 105% (inactive).
Turning to `COCCN1CCN(Cc2ccc(-c3n[nH]c4c3C(=O)c3c(NC(=O)NN5CCOCC5)cccc3-4)cc2)CC1`, the Potency is 0.417 µM (active).
On the same count and under the same terms, the result for `CCc1c2c(nc3ccc(OC(=O)N4CCC(N5CCCCC5)CC4)cc13)-c1cc3c(c(=O)n1C2)COC(=O)[C@]3(O)CC` reads 0.372 µM (active); that for `O=C1C(Cl)=C(NCCN2CCOCC2)C(=O)c2ncccc21`, 3.72 µM (active).
Regarding `CC(NCCc1ccc(O)cc1)C(O)c1ccc(O)cc1` (stereo not given), the viability was 112% (inactive).
The same measure, in the same setting: next, `O=C(CC12CC3CC(CC(C3)C1)C2)Nc1cccc2nc(NCCNCCO)ccc12`: 114% (inactive).
`CN1CCN(C2CCN(C(=O)Nc3cc(Oc4ccc(NC(=O)C5(C(=O)Nc6ccc(F)cc6)CC5)c(F)c4)ccn3)CC2)CC1`: the Potency is 20.9 µM (active).
On to `CN1C(C(=O)Nc2ccccn2)=C(O)c2sc(Cl)cc2S1(=O)=O`, for which the viability is 103% (inactive).
On the same count and under the same terms, the result for `Cc1c(F)cc(C(=O)NC2CC2)cc1-c1ccc(C(=O)NCC(C)(C)C)cn1` reads 92.7% (inactive); that for `CC(=O)NC(CS)C(=O)O` (stereo not given), 104% (inactive).
As for `O=C(Nc1ccc2[nH]nc(-c3ccncc3)c2c1)[C@@H]1CCN(CC(=O)N2CCN(c3ccc(-c4ncccn4)cc3)CC2)C1`, the Potency was 23.5 µM (active).
As for `O=C(Nc1nc2cccc(-c3ccc(CN4CCS(=O)(=O)CC4)cc3)n2n1)C1CC1`, the Potency was 18.6 µM (active).
With `CCCC(CCC)C(=O)O`, the viability is 112% (inactive).
Regarding `Cc1ccc(-n2nc(C(C)(C)C)cc2NC(=O)Nc2ccc(OCCN3CCOCC3)c3ccccc23)cc1`, the viability is 102% (inactive).
For the molecule `Fc1ccc2[nH]ccc2c1-c1nc(N2CCOCC2)c2sc(CN3CCN(CC4CC4)CC3)cc2n1`, the Potency was 23.5 µM (active).
Take `Cc1cc2c(cc1C1(c3ccc(C(=O)O)cn3)CC1)C(C)(C)CCC2(C)C`: the viability was 114% (inactive).
For the molecule `CN(C)C/C=C/C(=O)Nc1cccc(C(=O)Nc2cccc(Nc3ncc(Cl)c(-c4c[nH]c5ccccc45)n3)c2)c1`, the Potency is 1.05 µM (active).
Consider `c1nc2nc(Nc3ccc(N4CCOCC4)cc3)nc(NC3CCCCC3)c2[nH]1`, for which the Potency was 4.17 µM (active).
For `COc1cc(SC)ccc1C(=O)N1CCC(Cc2ccccc2)CC1`, the viability was 97% (inactive).
For the molecule `CC[N+](CC)(CC)CCOc1cccc(OCC[N+](CC)(CC)CC)c1OCC[N+](CC)(CC)CC`, the viability was 113% (inactive).
Take `CN1CCc2c(c3ccccc3n2Cc2ccc(C(=O)NO)cc2)C1`: the Potency is 20.9 µM (active).
Take `CC[C@H](NC(=O)[C@H](CS(=O)(=O)CC1CC1)N[C@@H](c1ccc(F)cc1)C(F)(F)F)C(=O)C(=O)NC1CC1`: the viability is 112% (inactive).
Take `COc1cc(N2CCC(N)CC2)ccc1Nc1ncc(Cl)c(-c2c[nH]c3ccccc23)n1`: the Potency is 18.6 µM (active).
On to `CN[C@H]1CCc2cc(OC)c(OC)c(OC)c2-c2ccc(OC)c(=O)cc21`, for which the Potency is 0.186 µM (active).
For `CCN(CC)CCCC(C)Nc1ccnc2cc(Cl)ccc12` (stereo not given), the viability is 102% (inactive).
`C/C=C/C(=O)N(CC)c1ccccc1C`: the viability was 107% (inactive).
The same measure, in the same setting: the result for `CCn1cc(C(=O)O)c(=O)c2cc(F)c(N3CCNC(C)C3)c(F)c21` (stereo not given) reads 95.2% (inactive).
Turning to `N[C@@H]1CONC1=O`, the viability was 117% (inactive).
`Cc1cc(Nc2ncc3c(n2)N(C)C(=O)N(c2cc(NC(=O)c4cccc(C(F)(F)F)c4)ccc2C)C3)n(C)n1`: the Potency is 0.833 µM (active).
Consider `C#CCC(Cc1cnc2nc(N)nc(N)c2n1)c1ccc(C(=O)N[C@@H](CCC(=O)O)C(=O)O)cc1` (stereo not given in full), for which the Potency is 0.0019 µM (active).
As for `CN(N=O)C(=O)N[C@@H]1[C@@H](O)[C@H](O)[C@@H](CO)O[C@@H]1O`, the viability is 101% (inactive).
Take `COC[C@H](NC(=O)c1cnc(C)s1)C(=O)N[C@@H](COC)C(=O)N[C@@H](Cc1ccccc1)C(=O)[C@@]1(C)CO1`: the Potency was 0.166 µM (active).
As for `CC[C@H](NC(C)C)[C@H](O)c1ccc(O)c2[nH]c(=O)ccc12`, the viability was 117% (inactive).
On to `CN(C)N(C)C(=O)[C@@]1(Cc2ccccc2)CCCN(C(=O)[C@@H](Cc2c[nH]c3ccccc23)NC(=O)C(C)(C)N)C1`, for which the viability was 113% (inactive).
